Assay outcomes (PubChem BioAssay)
VLA-4 inh: inhibition in a human VLA-4 binding assay | P13612 | VLA-4 expressing cells, ligand binding flow cytometry | inhibition, % (about 7 µM as worked out from the volumes in the protocol) | 0.2% of 330,000 active; in the data active = inhibition above about 50%
Target sequence (P13612 whole entry, looked up): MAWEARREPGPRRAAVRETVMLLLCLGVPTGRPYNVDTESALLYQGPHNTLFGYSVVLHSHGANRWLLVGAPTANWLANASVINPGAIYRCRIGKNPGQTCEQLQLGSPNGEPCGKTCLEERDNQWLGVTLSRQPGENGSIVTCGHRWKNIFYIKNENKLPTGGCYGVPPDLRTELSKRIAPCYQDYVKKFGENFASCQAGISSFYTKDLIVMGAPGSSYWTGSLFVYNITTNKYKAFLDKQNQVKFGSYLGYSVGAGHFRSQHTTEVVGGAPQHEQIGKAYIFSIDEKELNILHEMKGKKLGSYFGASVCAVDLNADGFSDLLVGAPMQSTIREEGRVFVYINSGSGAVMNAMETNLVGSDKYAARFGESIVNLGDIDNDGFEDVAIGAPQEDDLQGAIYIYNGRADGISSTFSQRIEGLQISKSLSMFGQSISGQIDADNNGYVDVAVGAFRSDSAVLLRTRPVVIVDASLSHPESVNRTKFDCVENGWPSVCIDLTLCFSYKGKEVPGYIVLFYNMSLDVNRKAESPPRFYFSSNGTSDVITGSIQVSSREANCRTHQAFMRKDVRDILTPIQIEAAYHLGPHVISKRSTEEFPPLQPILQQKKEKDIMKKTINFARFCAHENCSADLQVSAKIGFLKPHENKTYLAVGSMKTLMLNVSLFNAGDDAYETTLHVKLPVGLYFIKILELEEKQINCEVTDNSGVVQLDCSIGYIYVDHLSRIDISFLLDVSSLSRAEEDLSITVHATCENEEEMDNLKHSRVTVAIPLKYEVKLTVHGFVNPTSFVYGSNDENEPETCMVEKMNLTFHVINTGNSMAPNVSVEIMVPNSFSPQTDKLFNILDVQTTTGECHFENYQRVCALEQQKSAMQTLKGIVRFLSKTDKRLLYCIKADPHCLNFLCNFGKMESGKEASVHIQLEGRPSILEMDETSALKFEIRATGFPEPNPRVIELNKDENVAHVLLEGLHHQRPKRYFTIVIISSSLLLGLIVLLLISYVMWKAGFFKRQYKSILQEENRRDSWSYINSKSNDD
Yeast superoxide: yeast age-related superoxide inhibition as caloric restriction mimetic; AID 2690; 0.18% of 330,000 active; S. cerevisiae aged cells, superoxide DHE fluorescence; active compounds read low; superoxide response (% of plate mean), % at 10 µM;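 active = superoxide response under a set limit, about three screen SD below normal, cut at about 65% in these data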;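 also: yeast aged for seven days with compound at 30 °C before DHE staining; 100% = average MFI of all compound-treated wells on the plate with controls excluded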
ABCB6 inh MLPCN: inhibitors of human ABC transporter ABCB6. Q9NP58. fluorescence ratio to DMSO, % at 10 µM. 0.19% of 360,000 active. K562-ABCB6 porphyrin accumulation, flow cytometry, 1 h; active compounds read low;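 active = fluorescence ratio to DMSO below 75%, the collection mean minus 3 SD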;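 also: signal is porphyrin accumulated inside mitochondria; 100% equals median channel fluorescence of DMSO control wells; lower ratio means ABCB6 inhibition with less porphyrin fluorescence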
SKN-1 inh: inhibitors of C. elegans SKN-1 | C. elegans VP596 Pgst-4::GFP/RFP ratio, acrylamide-induced, 24 h | inhibition, % at 21.8 µM | 0.49% of 360,000 active;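 active = interference check ratio from 0.5 to 1.5 plus GFP to RFP signal ratio inhibition reaching or exceeding a fixed threshold, cut at about 30% in these data, passing the limit was not always enough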
Platelet DG rel: platelet dense granule release activity. human platelet-rich plasma, SFLLRN dense granule ATP release, luminescence. inhibition, %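 (compounds screened at 7.5 µM in platelet-rich plasma)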. 0.22% of 300,000 active. AID 1663;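 active = mean replicate score, as percent of positive control, at or above 50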
Numbers without * were called inactive; . = no result given. The list is not random: actives were taken first. Their share in the collection is about 1.2%.

SMILES	VLA-4 inh	Yeast superoxide	ABCB6 inh MLPCN	SKN-1 inh	Platelet DG rel
COCCN(C(=O)COC(=O)CCc1ccc(OC)cc1)c1c(N)n(Cc2ccccc2)c(=O)[nH]c1=O	-1	102	97	-1	4
CCOC(=O)C1=C[C@@H](C(C)C)N(S(=O)(=O)c2ccc(C)cc2)[C@H]1c1ccc(C(F)(F)F)cc1	.	.	98	13	.
COc1ccc(C(C(=O)Nc2ccc(F)cc2)N2CCN(C(=O)c3ccco3)CC2)cc1 (stereo unspecified)	.	.	.	8	.
CCN1C=CC(=C2C(=O)c3ccccc3C2=O)C=C1	8	96	98	-11	53*
CCOC(=O)C1=C(C)NC(=O)NC1	-2	99	102	-39	60*
COc1ccc(/C=C/C(=O)c2ccc(O)cc2)cc1CN1CCOCC1	1	93	100	7	11
CN(C)/N=C/c1ccc(OC(=O)c2cccc([N+](=O)[O-])c2)cc1	11	127	98	14	1
COCCCn1c(SCC(=O)NC(C)C)nnc1-c1ccccc1	-1	94	89	36*	-8
CC(C)OC(=O)CSc1nc2cc3c(cc2cc1C#N)OCO3	-15	88	98	34*	1
COc1cc2c(cc1OC)-c1cc(NC3CCCCCCC3)nc(=O)n1CC2	-3	93	.	5	135*
CC1CCN(CC(=O)Nc2cccc(C(=O)Nc3cccc(C(F)(F)F)c3)c2)CC1	-1	89	96	44*	-5
Clc1ccc(N2CCN(c3ccnc(Cl)n3)CC2)cc1	1	100	85	57*	5
CCCCOC(=O)Nc1ccc(N2CCOCC2)cc1	1	121	89	14	5
COc1ccc(Cl)cc1S(=O)(=O)N1CCN=C1c1ccccc1	-1	83	104	-19	-5
CC(=O)Nc1ccc(NC(=O)C2(C)Cc3c(-c4cccc(C(F)(F)F)c4)ccnc3O2)cc1 (stereo unspecified)	.	.	98	6	.
CC(C)=CCC[C@H](C)C[C@@H]1Cc2[nH][nH]c(=O)c2[C@@H](c2ccc(F)cc2)O1	.	.	100	-1	.
OC(c1ccc(F)cc1)c1nc(-c2ccncc2)cs1 (stereo unspecified)	.	.	91	-12	.
CCOC(=O)c1sc(N=NC2=C(O)CC(C)(C)CC2=O)c(C(=O)OCC)c1C	-7	109	96	17	60*
O=[N+]([O-])c1cccc2ccc(/C=C/c3ccc(Cl)cc3)nc12	-2	96	92	39*	-4
CC(=O)c1ccc(Nc2nc(CN)cs2)cc1	.	.	91	4	.
CCCc1nc2ccc(Br)cn2c1Cc1cccc(Cl)c1	.	.	91	5	.
Brc1cc(Br)c2nc(-c3cccs3)ccc2c1	-1	101	101	58*	1
c1ccc(-c2nc(-c3ccc(-c4ccon4)s3)no2)cc1	1	99	98	30	1
O=C(/C=C/c1ccco1)Nc1nc(-c2ccccc2)cs1	-1	106	101	51*	3
O=C(Nc1ccc(Cl)cc1)NC1CCCCNC1=O (stereo unspecified)	-1	97	100	36*	1
SMILES	VLA-4 inh	Yeast superoxide	ABCB6 inh MLPCN	SKN-1 inh	Platelet DG rel
Cc1nc2c(C(=O)O)cnn2c(C)c1Cc1ccccc1F	-3	141	92	-7	-8
O=C(/C=C/Sc1ccccc1)c1ccc(Cl)cc1	21	92	96	36*	1
CCN(CC)CCC(c1cc(OC)c(OC)c(OC)c1)c1c(OC)cc(OC)c2c(C)cc(=O)oc12 (stereo unspecified)	.	.	98	40*	-3
O=C1Nc2ccccc2N(C(=O)c2ccc(-c3ccccc3)cc2)C1c1nc2ccccc2[nH]1 (stereo unspecified)	.	.	98	16	.
CCCc1cc(-c2nc(-c3ccc(Cl)cc3)cs2)ccn1	-6	106	104	56*	-1
COc1ccc(N=Nc2cc(C)c(O)c(CN3CCCCC3)c2)cc1	2	94	101	50*	9
C(=N\Nc1nc(-c2ccccc2)cs1)/c1ccco1	5	93	94	47*	-1
Nc1ccc2c(c1)sc1ccccc12	5	97	110	54*	-6
O=C(Nc1ccc2c(c1)OCO2)c1cc(C2CCCCN2C(=O)c2ccccc2)on1 (stereo unspecified)	.	.	96	1	.
O=C(C=Cc1cccs1)c1ccc(Cl)s1	.	.	98	41*	.
COc1ccccc1-c1sc2cc3c(cc2c1-c1ccc2c(c1)OCO2)OCO3	5	96	96	21	.
CN(c1ccccc1)S(=O)(=O)c1ccc(NC(=O)c2ccc(-c3ccccc3)cc2)cc1	27	92	92	26	-14
CC(C)NC(=O)Cn1cnc2c1c(=O)n(C)c(=O)n2C	3	110	99	-12	-1
CC(C)C1COC(c2cccc3ccccc23)=N1 (stereo unspecified)	3	109	100	37*	5
COc1ccc(S(=O)(=O)N2CCC[C@H]2C(=O)N2CCC[C@H]2C(=O)NCc2ccncc2)cc1C	.	.	96	8	.
CC1CC(=O)NN=C1c1ccc(NCCO)c([N+](=O)[O-])c1 (stereo unspecified)	1	92	101	4	89*
COc1ccc(OC)c(CN2C(=O)c3ccccc3C2c2nnnn2Cc2ccccc2)c1 (stereo unspecified)	.	.	93	6	.
O=C(NCC(=O)N(Cc1cccs1)C(C(=O)NC1CCCC1)c1cccnc1)c1ccco1 (stereo unspecified)	0	89	88	33	-1
Cc1c(C(=O)N2CCCCC2)c(S(=O)(=O)N(C)Cc2ccccc2)c(C)n1C	-8	114	100	10	56*
Cc1ccc(S(=O)(=O)N2[C@@H](CCO)OC[C@H]2C(C)C)cc1	.	.	.	3	.
Cc1cc2cc(CNC(=O)c3ccco3)ccc2n1C	-12	105	102	49*	7
CC1ON=C(c2ccccn2)N(Cc2ccc3c(c2)OCO3)C1=O (stereo unspecified)	.	.	102	-16	.
COc1ccc(CCNC(=O)COc2nsnc2N2CCOCC2)cc1OC	3	97	103	40*	-4
COc1ccccc1S(=O)(=O)N[C@@H]1CC[C@@H](CCn2cc(C3CC3)nn2)O[C@@H]1CO	.	.	.	7	.
CC[n+]1c(/C=C/Nc2ccccc2)sc2ccccc21	-319	113	278	39*	.
Cc1ccc(CCNC(=O)c2cc(S(=O)(=O)N3CCOCC3)cn2C)cc1	-6	81	104	2	-5
Cc1onc(-c2ccccc2)c1C(=O)NNC(=S)NC(=O)/C=C/c1ccccc1	-2	97	74*	-1	-20
